Only some compounds are listed: those with a hit (about 1.2% of all), similar ones and a draw of the others.
FadD28 FP inh: M. tuberculosis FadD28 bisubstrate binding inhibition | FadD28 bisubstrate probe binding, fluorescence polarization | inhibition, % at 12.5 µM | 360,000 compounds, 0.22% hits | AID 588549; in the data active = inhibition above about 8.5%, passing the limit was not always enough
TcdB GH inh: blocks C. difficile toxin B glycohydrolase activity; P18177; TcdB glycohydrolase enzymatic assay, plate reader; inhibition, % at 9.99 µM; 350,000 compounds, 0.24% hits; AID 652162; in the data active = inhibition above about 10%
Mtb BioA inh: BioA (M. tuberculosis) enzyme inhibition; purified M. tuberculosis BioA enzyme, plate reader; inhibition, % at 9.99 µM; 360,000 compounds, 0.096% hits; AID 602481; in the data active = inhibition above about 40%
PfHsp40 rescue: compounds rescuing yeast from Plasmodium falciparum HSP40 toxicity | S. cerevisiae expressing PfHsp40, growth rescue, ATP luminescence | growth rescue, % at 12.5 µM | 340,000 compounds, 0.68% hits | AID 504582; in the data active = growth rescue above about 28%, passing the limit was not always enough;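 also: yeast W303a lacking pdr1 and pdr3 grown in galactose medium; growth measured after three days at 30 °C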
PrP 5UTR inh: inhibition of PrP 5' UTR reporter expression | cell-based PrP 5' UTR mRNA reporter, plate reader | inhibition, % (no concentration beside the values) | 340,000 compounds, 0.35% hits; in the data active = inhibition above about 52%; also: 0 = median of the neutral control wells
Y pestis TopoI: blocks Yersinia pestis topoisomerase I activity; Y. pestis Topo-I cleavage product accumulation, plate reader; activity, % at 10 µM; 360,000 compounds, 0.064% hits; AID 504884; in the data active = activity above about 50%, passing the limit was not always enough
Active calls of the source: *; / = no result given.

SMILES	FadD28 FP inh	TcdB GH inh	Mtb BioA inh	PfHsp40 rescue	PrP 5UTR inh	Y pestis TopoI
CC(C)CC#Cc1ccc([C@@H]2[C@@H](CO)N3C(=O)CN(C(=O)Nc4cc(F)ccc4F)C[C@@H]23)cc1	/	0.0	/	/	/	/
NS(=O)(=O)c1ccc(-c2ccc(/C=C3\NC(=S)NC3=O)o2)cc1	10.0*	-5.9	2.1	-1.3	-2.3	-2.9
C[C@@H]1Cc2c(O)c(O)cc(O)c2C(=O)O1	-1.1	/	-0.4	-0.1	-4.6	3.2
COc1ccccc1NC(=O)c1cc2ccc(O)cc2o/c1=N\O	18.4*	/	-0.8	0.6	-34.7	-18.7
Cc1oc2ccc(OC(=O)c3cccs3)cc2c1C(=O)OC(C)C	-1.4	0.3	-0.2	2.7	-16.5	37.8
O=Nc1c(O)n(Cc2ccc(Cl)cc2Cl)c2ccccc12	-16.0	/	4.8	90.0*	-11.5	8.0
Cc1c(N2C(=O)c3ccccc3C2(O)c2ccccc2)c(=O)n(-c2ccccc2)n1C (stereo not given)	-1.5	-0.2	-0.2	-1.5	2.0	3.1
C[C@@H]1CN([C@H](C)CO)S(=O)(=O)c2ccc(-c3cccnc3)cc2O[C@@H]1CN(C)Cc1ccncc1	/	0.3	0.3	/	/	/
O=C1c2ccccc2NC(c2ccc(-c3ccc(Br)cc3)o2)N1O (stereo not given)	-4.3	-1.1	-1.7	0.4	-12.6	0.9
CN(C)c1ccc(C(C[N+](=O)[O-])c2c(N)n(C)c(=O)n(C)c2=O)c(F)c1C#N (stereo not given)	0.8	3.0	1.6	140.2*	-15.3	8.7
CCc1ccccc1NC(=O)CN1CCN(CC(=O)NCc2ccc(Cl)cc2)CC1	-3.9	13.6*	4.3	-0.8	1.8	15.8
CCCCN(Cc1ccccc1)c1ncnc2nc[nH]c12	0.7	/	-0.3	-0.7	-45.9	-3.6
Cn1cc(C2CC(c3ccccc3)=NN2C(=O)c2ccccc2)c2ccccc21 (stereo not given)	-2.9	/	-1.4	2.1	-1.8	18.5
C[C@H](CO)N1C[C@H](C)[C@@H](CN(C)S(=O)(=O)c2cn(C)cn2)Oc2ccc(NS(=O)(=O)c3cccs3)cc2CC1=O	/	-0.2	-0.6	/	/	/
O=C(N[C@@H]1CC[C@H](CCn2cc(C3(O)CCCC3)nn2)O[C@@H]1CO)c1ccccc1F	/	0.0	2.0	/	/	/
CS(=O)(=O)N1C[C@H](O)COC[C@@H]2O[C@H](CC(=O)NCc3ccc(-c4ccccc4)cc3)CC[C@H]21	/	0.5	-1.2	/	/	/
COc1ccc([N+](=O)[O-])cc1NS(=O)(=O)c1ccc(C)cc1	-1.3	0.3	0.0	0.0	-18.6	2.9
Cc1ccc(NC2(C(N)=O)CCCC2)cc1	-1.1	-0.1	0.0	1.8	-31.0	1.1
O=C(Oc1c(Cl)cc(Cl)c2cccnc12)c1cccs1	-5.4	/	-0.8	341.4*	4.0	19.3
O=C(NCCC(=O)N1CCCCCCC1)c1ccc(Br)cc1	-3.2	-0.2	0.8	70.1*	-8.8	-5.9
CC1CCC(C(C)C)C(OC(=O)Cn2c(COc3ccccc3)[n+](C)c3ccccc32)C1 (stereo not given)	-9.0	3.4	6.8	0.8	-13.5	9.8
CCN(CCO)C1CC(=O)N(c2ccccc2C)C1=O (stereo not given)	-3.7	/	1.8	75.0*	-19.8	-3.2
CN1C(=O)c2cc(NC(=O)c3ccc(C(F)(F)F)cc3)ccc2OC[C@H]2O[C@@H](CC(=O)O)CC[C@H]21	/	3.3	-1.8	/	/	/
O=C(OCC(=O)C12CC3CC(CC(C3)C1)C2)c1ccc(O)cc1	0.7	-1.4	-0.1	424.9*	-40.5	5.8
CCN(CC)c1ncnc2scc(C3COc4ccccc4O3)c12 (stereo not given)	-0.8	/	1.6	4.7	-26.0	53.0*
SMILES	FadD28 FP inh	TcdB GH inh	Mtb BioA inh	PfHsp40 rescue	PrP 5UTR inh	Y pestis TopoI
Oc1ccc(-c2nc3cnccn3c2Nc2ccc3c(c2)OCCO3)cc1	-1.9	20.2*	21.5	-0.4	-17.2	-5.4
N#CCCN(C(=O)COC(=O)c1cc(=O)c2ccccc2o1)c1ccccc1	-3.5	10.0*	-0.8	-1.1	-18.7	1.8
CCCc1cc2c(=O)c(-c3cscn3)c(C(=O)OCC)oc2cc1O	-2.2	1.6	0.4	-0.3	-18.9	-3.3
Nc1nn2cc(-c3ccc(Br)cc3)nc2c2ccccc12	-2.6	-0.5	4.0	91.1*	-83.3	2.4
CC(=O)Nc1ccc(N=C(C2=C(O)c3ccccc3C2=O)c2ccccc2)cc1	13.6*	1.7	/	-0.3	-57.2	1.0
O=C(C[C@@H]1CC[C@@H]2[C@H](COC[C@H](O)CN2C(=O)c2ccccn2)O1)NC1CCC1	/	12.3*	-0.4	/	/	/
O=C1c2ccccc2NC(c2ccc(-c3ccc(F)cc3)o2)N1O (stereo not given)	-0.7	1.3	-1.8	167.9*	-73.5	-8.7

Bioassay records from PubChem BioAssay.
